Data reported in the supplement of paper PMC11732987, “Enantioselective OTUD7B fragment discovery through chemoproteomics screening and high-throughput optimisation” (Communications Chemistry, 2025).
A number with no mark means an inactive call.

Columns and labels:
Experiment in all cases: log2 ratio of Biotin-Ahx-Ub-VS probe labelling (fragment/DMSO); higher = less target engagement (more negative = stronger competition), active = hit call of the paper (q ≤ 0.05, log2 ratio ≤ -1)
Conditions in all cases: compound concentration: 200 uM; treatment time: 3 h
USP19 = target: T1, USP19 (UniProt O94966)
T1 sequence (whole entry): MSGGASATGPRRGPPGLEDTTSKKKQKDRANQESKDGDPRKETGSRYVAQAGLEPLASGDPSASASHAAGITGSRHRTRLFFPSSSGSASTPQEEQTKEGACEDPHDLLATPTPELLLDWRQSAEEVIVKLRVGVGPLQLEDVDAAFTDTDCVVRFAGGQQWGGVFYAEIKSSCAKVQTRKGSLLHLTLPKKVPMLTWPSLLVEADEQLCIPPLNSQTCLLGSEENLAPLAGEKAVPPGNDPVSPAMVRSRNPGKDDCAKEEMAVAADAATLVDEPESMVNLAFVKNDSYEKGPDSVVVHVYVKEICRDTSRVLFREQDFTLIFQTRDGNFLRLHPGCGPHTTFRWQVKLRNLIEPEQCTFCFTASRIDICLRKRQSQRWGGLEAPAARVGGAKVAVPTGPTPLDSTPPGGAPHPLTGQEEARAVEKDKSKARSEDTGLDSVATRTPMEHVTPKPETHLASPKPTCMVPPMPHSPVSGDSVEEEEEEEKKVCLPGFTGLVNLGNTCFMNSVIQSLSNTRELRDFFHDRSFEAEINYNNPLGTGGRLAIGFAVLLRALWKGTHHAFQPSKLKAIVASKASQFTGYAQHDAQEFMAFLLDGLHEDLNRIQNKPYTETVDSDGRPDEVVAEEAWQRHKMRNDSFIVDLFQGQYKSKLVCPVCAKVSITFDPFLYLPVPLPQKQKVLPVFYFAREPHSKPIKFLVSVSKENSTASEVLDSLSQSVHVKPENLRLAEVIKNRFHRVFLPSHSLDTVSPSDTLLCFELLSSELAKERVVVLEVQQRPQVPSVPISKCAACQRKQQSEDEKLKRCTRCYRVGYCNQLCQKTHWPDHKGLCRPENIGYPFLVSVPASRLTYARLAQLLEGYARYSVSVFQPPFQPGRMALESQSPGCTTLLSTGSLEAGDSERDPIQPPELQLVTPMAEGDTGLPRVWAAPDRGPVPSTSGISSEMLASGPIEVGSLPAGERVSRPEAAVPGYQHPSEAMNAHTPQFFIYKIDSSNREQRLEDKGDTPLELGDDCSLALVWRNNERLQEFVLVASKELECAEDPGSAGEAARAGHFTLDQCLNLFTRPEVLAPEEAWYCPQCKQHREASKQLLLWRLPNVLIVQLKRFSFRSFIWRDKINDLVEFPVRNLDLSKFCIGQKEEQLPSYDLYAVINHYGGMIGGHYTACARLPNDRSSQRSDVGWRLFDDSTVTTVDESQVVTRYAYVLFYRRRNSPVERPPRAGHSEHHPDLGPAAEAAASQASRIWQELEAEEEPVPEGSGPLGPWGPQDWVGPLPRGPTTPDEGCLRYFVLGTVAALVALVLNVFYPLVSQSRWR
Method in brief: (§1)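 Average log2 ratios of fragment over vehicle were obtained by unpaired t-test from global-median-normalised Spectronaut label-free quantities. Proteins with ≥2 unique peptides were included. HEK293T lysate (495 µg per sample) was treated in triplicate with fragment at 200 µM or vehicle for 3 h, then with Biotin-Ahx-Ub-VS at 0.5 µM final for 1 h, and labelled DUBs were NeutrAvidin-enriched and run by diaPASEF LC-MS/MS.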

USP22 = target: T2, USP22 (UniProt Q9UPT9)
T2 sequence (whole entry): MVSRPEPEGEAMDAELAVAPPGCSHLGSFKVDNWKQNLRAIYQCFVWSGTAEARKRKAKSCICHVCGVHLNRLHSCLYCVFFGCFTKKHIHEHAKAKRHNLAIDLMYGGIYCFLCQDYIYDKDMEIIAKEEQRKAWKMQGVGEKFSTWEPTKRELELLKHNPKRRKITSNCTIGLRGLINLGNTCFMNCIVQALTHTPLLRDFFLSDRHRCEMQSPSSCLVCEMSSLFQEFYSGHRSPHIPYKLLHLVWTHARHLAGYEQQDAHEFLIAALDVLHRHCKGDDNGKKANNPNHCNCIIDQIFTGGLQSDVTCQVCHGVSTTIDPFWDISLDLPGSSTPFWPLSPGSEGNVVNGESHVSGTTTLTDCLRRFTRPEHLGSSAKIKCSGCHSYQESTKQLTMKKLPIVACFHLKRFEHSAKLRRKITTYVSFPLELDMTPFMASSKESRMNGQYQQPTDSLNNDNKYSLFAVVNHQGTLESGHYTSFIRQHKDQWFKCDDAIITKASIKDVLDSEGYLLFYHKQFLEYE
Method in brief: as §1

USP24 = USP24 (UniProt Q9UPU5)
Chain of USP24 (Q9UPU5 whole entry): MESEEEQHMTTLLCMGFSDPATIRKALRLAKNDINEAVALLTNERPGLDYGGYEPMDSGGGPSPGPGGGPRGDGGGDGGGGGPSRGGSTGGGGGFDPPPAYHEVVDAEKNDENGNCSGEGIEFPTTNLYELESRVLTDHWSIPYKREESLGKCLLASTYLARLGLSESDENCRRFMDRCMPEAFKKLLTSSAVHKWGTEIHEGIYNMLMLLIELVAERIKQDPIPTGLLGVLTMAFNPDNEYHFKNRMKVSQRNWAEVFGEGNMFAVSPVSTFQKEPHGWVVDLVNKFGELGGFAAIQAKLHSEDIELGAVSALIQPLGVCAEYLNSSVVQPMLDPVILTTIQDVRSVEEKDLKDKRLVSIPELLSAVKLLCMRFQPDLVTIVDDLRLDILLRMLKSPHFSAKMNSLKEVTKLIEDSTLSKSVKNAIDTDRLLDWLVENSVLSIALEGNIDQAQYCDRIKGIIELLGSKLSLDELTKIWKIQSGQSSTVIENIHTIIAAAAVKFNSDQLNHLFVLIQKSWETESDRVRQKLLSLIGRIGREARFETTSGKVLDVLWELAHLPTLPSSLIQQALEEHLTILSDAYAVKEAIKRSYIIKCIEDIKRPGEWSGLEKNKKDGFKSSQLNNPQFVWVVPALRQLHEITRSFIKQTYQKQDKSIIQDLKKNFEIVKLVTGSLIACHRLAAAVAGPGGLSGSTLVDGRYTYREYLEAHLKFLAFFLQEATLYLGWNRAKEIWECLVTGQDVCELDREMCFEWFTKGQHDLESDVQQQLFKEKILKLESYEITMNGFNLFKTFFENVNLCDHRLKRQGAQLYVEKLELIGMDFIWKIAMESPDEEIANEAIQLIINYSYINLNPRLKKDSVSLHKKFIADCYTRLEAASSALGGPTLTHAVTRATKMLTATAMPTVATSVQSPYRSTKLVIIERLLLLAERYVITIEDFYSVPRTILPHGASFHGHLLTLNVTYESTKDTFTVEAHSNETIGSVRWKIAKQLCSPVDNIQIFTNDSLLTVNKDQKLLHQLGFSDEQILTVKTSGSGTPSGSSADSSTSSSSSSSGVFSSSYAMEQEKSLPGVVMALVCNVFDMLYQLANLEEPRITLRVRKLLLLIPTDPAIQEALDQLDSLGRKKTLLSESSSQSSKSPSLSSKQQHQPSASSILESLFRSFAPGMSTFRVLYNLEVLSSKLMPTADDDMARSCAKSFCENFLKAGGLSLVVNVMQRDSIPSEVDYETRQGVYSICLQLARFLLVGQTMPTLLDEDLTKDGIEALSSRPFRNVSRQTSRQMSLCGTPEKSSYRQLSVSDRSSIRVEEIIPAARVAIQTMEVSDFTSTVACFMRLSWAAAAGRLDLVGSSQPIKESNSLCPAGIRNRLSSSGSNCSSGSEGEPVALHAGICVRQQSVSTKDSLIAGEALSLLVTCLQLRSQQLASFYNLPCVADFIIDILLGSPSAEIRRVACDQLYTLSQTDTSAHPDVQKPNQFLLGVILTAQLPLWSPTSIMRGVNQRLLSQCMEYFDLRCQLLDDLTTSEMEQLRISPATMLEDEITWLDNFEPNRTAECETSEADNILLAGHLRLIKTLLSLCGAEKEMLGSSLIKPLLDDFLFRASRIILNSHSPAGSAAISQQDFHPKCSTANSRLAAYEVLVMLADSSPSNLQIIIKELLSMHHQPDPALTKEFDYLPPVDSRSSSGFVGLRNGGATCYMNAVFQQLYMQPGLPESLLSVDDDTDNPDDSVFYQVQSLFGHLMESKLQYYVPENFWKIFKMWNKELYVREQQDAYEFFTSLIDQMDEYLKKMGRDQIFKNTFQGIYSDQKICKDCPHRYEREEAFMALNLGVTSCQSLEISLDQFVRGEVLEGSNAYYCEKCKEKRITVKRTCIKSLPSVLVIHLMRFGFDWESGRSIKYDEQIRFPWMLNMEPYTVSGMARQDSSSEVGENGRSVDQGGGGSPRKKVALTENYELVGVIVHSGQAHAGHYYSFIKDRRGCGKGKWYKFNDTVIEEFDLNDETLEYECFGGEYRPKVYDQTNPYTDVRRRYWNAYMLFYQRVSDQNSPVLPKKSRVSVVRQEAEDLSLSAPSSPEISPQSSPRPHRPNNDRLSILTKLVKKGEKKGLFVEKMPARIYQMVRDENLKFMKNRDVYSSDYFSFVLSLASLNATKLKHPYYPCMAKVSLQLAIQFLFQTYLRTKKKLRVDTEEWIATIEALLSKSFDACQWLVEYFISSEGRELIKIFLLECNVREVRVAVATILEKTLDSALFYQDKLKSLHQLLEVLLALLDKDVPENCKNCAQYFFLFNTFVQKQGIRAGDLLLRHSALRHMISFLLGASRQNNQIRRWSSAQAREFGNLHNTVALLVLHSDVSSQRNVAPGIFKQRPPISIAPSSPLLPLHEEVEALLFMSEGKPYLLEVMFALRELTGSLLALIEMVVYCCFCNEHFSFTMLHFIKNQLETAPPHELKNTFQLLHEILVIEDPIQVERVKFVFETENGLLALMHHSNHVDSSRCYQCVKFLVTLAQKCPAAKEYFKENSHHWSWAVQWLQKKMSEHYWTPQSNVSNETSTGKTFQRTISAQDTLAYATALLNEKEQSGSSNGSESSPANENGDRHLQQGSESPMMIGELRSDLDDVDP
Method in brief: as §1

USP25 = target: T3, USP25 (UniProt Q9UHP3)
T3 sequence (whole entry): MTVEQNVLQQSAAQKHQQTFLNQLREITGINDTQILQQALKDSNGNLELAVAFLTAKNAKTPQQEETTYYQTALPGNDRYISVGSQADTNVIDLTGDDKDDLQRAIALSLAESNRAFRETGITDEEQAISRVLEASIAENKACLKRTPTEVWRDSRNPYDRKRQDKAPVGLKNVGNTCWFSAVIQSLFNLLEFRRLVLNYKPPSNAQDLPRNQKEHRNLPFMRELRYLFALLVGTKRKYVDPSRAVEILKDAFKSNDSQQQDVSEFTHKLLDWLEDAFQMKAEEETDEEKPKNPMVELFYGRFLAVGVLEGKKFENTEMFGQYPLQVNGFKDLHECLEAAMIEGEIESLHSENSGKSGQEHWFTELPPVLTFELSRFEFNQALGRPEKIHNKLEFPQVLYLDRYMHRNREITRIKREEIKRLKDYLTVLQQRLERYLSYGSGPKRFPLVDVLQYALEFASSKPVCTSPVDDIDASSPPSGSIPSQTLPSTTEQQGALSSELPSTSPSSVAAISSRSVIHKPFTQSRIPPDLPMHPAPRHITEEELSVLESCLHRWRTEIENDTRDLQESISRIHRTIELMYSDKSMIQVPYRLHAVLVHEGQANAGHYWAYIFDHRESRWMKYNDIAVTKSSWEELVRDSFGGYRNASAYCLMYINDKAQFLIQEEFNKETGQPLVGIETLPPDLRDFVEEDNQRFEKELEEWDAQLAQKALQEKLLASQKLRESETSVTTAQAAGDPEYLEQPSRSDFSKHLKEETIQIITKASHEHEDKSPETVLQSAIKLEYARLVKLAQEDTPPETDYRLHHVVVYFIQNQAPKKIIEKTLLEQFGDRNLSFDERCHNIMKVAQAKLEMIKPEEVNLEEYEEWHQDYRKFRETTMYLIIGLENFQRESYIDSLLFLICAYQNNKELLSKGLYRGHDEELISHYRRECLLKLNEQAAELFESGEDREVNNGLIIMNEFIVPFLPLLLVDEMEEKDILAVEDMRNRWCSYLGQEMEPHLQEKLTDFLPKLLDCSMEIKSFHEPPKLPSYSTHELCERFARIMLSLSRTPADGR
Method in brief: as §1

USP28 = target: T4, USP28 (UniProt Q96RU2)
T4 sequence (whole entry): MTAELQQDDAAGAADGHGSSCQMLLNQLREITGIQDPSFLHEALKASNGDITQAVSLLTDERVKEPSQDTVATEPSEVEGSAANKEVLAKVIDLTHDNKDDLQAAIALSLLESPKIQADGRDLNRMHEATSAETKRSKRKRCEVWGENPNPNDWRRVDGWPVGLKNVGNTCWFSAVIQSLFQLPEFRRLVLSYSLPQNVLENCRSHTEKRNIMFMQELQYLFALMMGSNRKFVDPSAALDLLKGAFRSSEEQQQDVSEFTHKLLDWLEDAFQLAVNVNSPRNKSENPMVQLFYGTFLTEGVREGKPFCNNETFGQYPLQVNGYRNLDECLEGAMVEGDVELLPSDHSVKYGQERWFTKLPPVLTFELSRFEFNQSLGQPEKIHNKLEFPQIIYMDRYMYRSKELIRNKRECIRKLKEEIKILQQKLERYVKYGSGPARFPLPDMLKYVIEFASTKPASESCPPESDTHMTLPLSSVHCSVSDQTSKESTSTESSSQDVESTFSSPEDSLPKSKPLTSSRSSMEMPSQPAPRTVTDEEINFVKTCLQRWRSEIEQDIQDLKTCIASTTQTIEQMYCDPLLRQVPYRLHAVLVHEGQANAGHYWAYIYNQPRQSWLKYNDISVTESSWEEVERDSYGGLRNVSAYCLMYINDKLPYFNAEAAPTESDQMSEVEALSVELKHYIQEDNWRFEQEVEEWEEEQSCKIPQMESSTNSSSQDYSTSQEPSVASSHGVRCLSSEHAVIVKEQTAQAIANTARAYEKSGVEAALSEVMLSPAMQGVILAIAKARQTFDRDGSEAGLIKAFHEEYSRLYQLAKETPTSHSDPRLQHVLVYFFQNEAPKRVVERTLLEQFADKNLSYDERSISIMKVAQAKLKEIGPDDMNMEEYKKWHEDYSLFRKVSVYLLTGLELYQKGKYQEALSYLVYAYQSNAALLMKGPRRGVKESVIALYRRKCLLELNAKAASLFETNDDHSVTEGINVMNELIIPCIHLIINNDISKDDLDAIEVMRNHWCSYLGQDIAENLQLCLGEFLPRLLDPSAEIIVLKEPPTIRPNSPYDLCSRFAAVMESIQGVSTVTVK
Method in brief: as §1

## NS(=O)(=O)c1ccc(Cl)c(NC(=O)CCl)c1
USP19
  log2 ratio of Biotin-Ahx-Ub-VS probe labelling: -0.307
USP22
  log2 ratio of Biotin-Ahx-Ub-VS probe labelling: -0.46
USP24
  log2 ratio of Biotin-Ahx-Ub-VS probe labelling: -0.149
USP25
  log2 ratio of Biotin-Ahx-Ub-VS probe labelling: -1.57 (active)
USP28
  log2 ratio of Biotin-Ahx-Ub-VS probe labelling: -1.42 (active)
